# Results: PubChem BioAssay AID1159580 (chemical genetic matrix, 2015)
# Among all 5,500 compounds or so, about 2,000 (36%) were called active. About 18% were inconclusive and are not listed. Some of the results follow. Values without a mark were called inactive. No stated cut-off is given here; in the data, active means normalized growth mostly below about 0.91 (no sharp cut-off); inconclusive means no clear call, values can overlap the other calls; inactive means mostly above about 0.92.
# Experiment: chemical genetic growth profiling, strain panel (AID 1159580);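 further: tested at 20 µM; growth read once vehicle control cultures reached saturation at 30 °C; 1 = growth at the plate median or of vehicle wells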
# Conditions: growth OD
compound,measurement,setting,value
C=CC(C1=CC(=O)C(OC)=CC1=O)c1ccc(OC)cc1 (configuration not stated),normalized growth,"S. cerevisiae deletion strains, locus YJR066W, strain TOR1, stronger effect = lower value",0.94
same,normalized growth,"S. cerevisiae deletion strains, locus YJR075W, strain HOC1, stronger effect = lower value",0.859 (active)
same,normalized growth,"S. cerevisiae deletion strains, locus YKL009W, strain mrt4, stronger effect = lower value",0.944
same,normalized growth,"S. cerevisiae deletion strains, locus YKL068W, stronger effect = lower value",0.976
same,normalized growth,"S. cerevisiae deletion strains, locus YKL085W, strain MDH1 (second series), stronger effect = lower value",0.966
same,normalized growth,"S. cerevisiae deletion strains, locus YKL085W, strain MDH1, stronger effect = lower value",0.966
same,normalized growth,"S. cerevisiae deletion strains, locus YKL160W, strain elf1, stronger effect = lower value",0.741 (active)
same,normalized growth,"S. cerevisiae deletion strains, locus YKL190W, strain CNB1, stronger effect = lower value",0.947
same,normalized growth,"S. cerevisiae deletion strains, locus YKR001C, strain vps1, stronger effect = lower value",0.814 (active)
same,normalized growth,"S. cerevisiae deletion strains, locus YKR026C, strain gcn3, stronger effect = lower value",0.967
same,normalized growth,"S. cerevisiae deletion strains, locus YKR091W, strain srl3, stronger effect = lower value",0.998
same,normalized growth,"S. cerevisiae deletion strains, locus YLL001W, strain dnm1, stronger effect = lower value",0.907
same,normalized growth,"S. cerevisiae deletion strains, locus YLL026W, stronger effect = lower value",0.839 (active)
same,normalized growth,"S. cerevisiae deletion strains, locus YLL041C, strain sdh2, stronger effect = lower value",0.955
same,normalized growth,"S. cerevisiae deletion strains, locus YLR027C, strain aat2, stronger effect = lower value",0.759 (active)
same,normalized growth,"S. cerevisiae deletion strains, locus YLR039C, strain RIC1, stronger effect = lower value",0.819
same,normalized growth,"S. cerevisiae deletion strains, locus YLR058C, strain SHM2, stronger effect = lower value",0.952
same,normalized growth,"S. cerevisiae deletion strains, locus YLR102C, strain apc9, stronger effect = lower value",0.945
same,normalized growth,"S. cerevisiae deletion strains, locus YLR113W, strain HOG1, stronger effect = lower value",0.958
same,normalized growth,"S. cerevisiae deletion strains, locus YLR221C, strain rsa3, stronger effect = lower value",0.701 (active)
same,normalized growth,"S. cerevisiae deletion strains, locus YLR258W, strain gsy2, stronger effect = lower value",0.849 (active)
same,normalized growth,"S. cerevisiae deletion strains, locus YLR262C, strain YPT6 (second series), stronger effect = lower value",0.39 (active)
same,normalized growth,"S. cerevisiae deletion strains, locus YLR262C, strain YPT6, stronger effect = lower value",0.71
same,normalized growth,"S. cerevisiae deletion strains, locus YLR268W, strain sec22, stronger effect = lower value",0.87 (active)
same,normalized growth,"S. cerevisiae deletion strains, locus YLR320W, strain mms22, stronger effect = lower value",0.276 (active)
same,normalized growth,"S. cerevisiae deletion strains, locus YLR330W, strain CHS5, stronger effect = lower value",0.968
same,normalized growth,"S. cerevisiae deletion strains, locus YLR342W, strain FKS1 (second series), stronger effect = lower value",0.674 (active)
same,normalized growth,"S. cerevisiae deletion strains, locus YLR342W, strain FKS1, stronger effect = lower value",0.914
same,normalized growth,"S. cerevisiae deletion strains, locus YLR357W, strain rsc2, stronger effect = lower value",1.07
same,normalized growth,"S. cerevisiae deletion strains, locus YLR370C, strain arc18, stronger effect = lower value",0.864 (active)
same,normalized growth,"S. cerevisiae deletion strains, locus YLR371W, strain rom2, stronger effect = lower value",0.941
same,normalized growth,"S. cerevisiae deletion strains, locus YLR384C, strain iki3, stronger effect = lower value",0.974
same,normalized growth,"S. cerevisiae deletion strains, locus YLR418C, strain cdc73, stronger effect = lower value",0.783 (active)
same,normalized growth,"S. cerevisiae deletion strains, locus YML016C, strain PPZ1, stronger effect = lower value",0.973
same,normalized growth,"S. cerevisiae deletion strains, locus YML032C, strain rad52, stronger effect = lower value",0.855 (active)
same,normalized growth,"S. cerevisiae deletion strains, locus YML120C, strain ndi1, stronger effect = lower value",0.911 (active)
same,normalized growth,"S. cerevisiae deletion strains, locus YML124C, strain tub3, stronger effect = lower value",0.949
same,normalized growth,"S. cerevisiae deletion strains, locus YMR058W, strain fet3, stronger effect = lower value",0.84 (active)
same,normalized growth,"S. cerevisiae deletion strains, locus YMR078C, strain ctf18, stronger effect = lower value",0.914
same,normalized growth,"S. cerevisiae deletion strains, locus YMR125W, strain sto1, stronger effect = lower value",0.779 (active)
same,normalized growth,"S. cerevisiae deletion strains, locus YMR129W, stronger effect = lower value",1
same,normalized growth,"S. cerevisiae deletion strains, locus YMR205C, strain PFK2, stronger effect = lower value",0.715 (active)
same,normalized growth,"S. cerevisiae deletion strains, locus YMR223W, strain ubp8, stronger effect = lower value",0.851 (active)
same,normalized growth,"S. cerevisiae deletion strains, locus YMR263W, strain SAP30, stronger effect = lower value",0.946
same,normalized growth,"S. cerevisiae deletion strains, locus YMR307W, strain GAS1, stronger effect = lower value",0.793
same,normalized growth,"S. cerevisiae deletion strains, locus YNL067W, strain RPL9B, stronger effect = lower value",0.947
same,normalized growth,"S. cerevisiae deletion strains, locus YNL071W, strain lat1, stronger effect = lower value",0.15 (active)
same,normalized growth,"S. cerevisiae deletion strains, locus YNL128W, strain TEP1, stronger effect = lower value",0.942
same,normalized growth,"S. cerevisiae deletion strains, locus YNL153C, strain GIM3, stronger effect = lower value",0.983
same,normalized growth,"S. cerevisiae deletion strains, locus YNL183C, strain NPR1, stronger effect = lower value",0.972
same,normalized growth,"S. cerevisiae deletion strains, locus YNL209W, strain ssb2, stronger effect = lower value",0.939
same,normalized growth,"S. cerevisiae deletion strains, locus YNL233W, strain BNI4, stronger effect = lower value",0.862 (active)
same,normalized growth,"S. cerevisiae deletion strains, locus YNL248C, strain rpa49, stronger effect = lower value",0.727 (active)
same,normalized growth,"S. cerevisiae deletion strains, locus YNL250W, strain rad50, stronger effect = lower value",0.944
same,normalized growth,"S. cerevisiae deletion strains, locus YNL271C, strain bni1, stronger effect = lower value",0.957
same,normalized growth,"S. cerevisiae deletion strains, locus YNL298W, strain CLA4, stronger effect = lower value",0.928
same,normalized growth,"S. cerevisiae deletion strains, locus YNL307C, strain MCK1, stronger effect = lower value",0.412 (active)
same,normalized growth,"S. cerevisiae deletion strains, locus YNL322C, strain KRE1 (second series), stronger effect = lower value",0.996
same,normalized growth,"S. cerevisiae deletion strains, locus YNL322C, strain KRE1, stronger effect = lower value",0.966
same,normalized growth,"S. cerevisiae deletion strains, locus YNR049C, strain mso1, stronger effect = lower value",0.962
same,normalized growth,"S. cerevisiae deletion strains, locus YNR052C, strain pop2, stronger effect = lower value",0.901 (active)
same,normalized growth,"S. cerevisiae deletion strains, locus YOL006C, strain TOP1, stronger effect = lower value",0.669
same,normalized growth,"S. cerevisiae deletion strains, locus YOL012C, strain htz1",0.791
same,normalized growth,"S. cerevisiae deletion strains, locus YOL147C, strain pex11, stronger effect = lower value",0.903 (active)
same,normalized growth,"S. cerevisiae deletion strains, locus YOR001W, strain rrp6, stronger effect = lower value",0.844 (active)
same,normalized growth,"S. cerevisiae deletion strains, locus YOR061W, strain CKA2, stronger effect = lower value",0.962
same,normalized growth,"S. cerevisiae deletion strains, locus YOR069W, strain VPS5, stronger effect = lower value",0.962
same,normalized growth,"S. cerevisiae deletion strains, locus YOR070C, strain gyp1, stronger effect = lower value",0.817 (active)
same,normalized growth,"S. cerevisiae deletion strains, locus YOR080W, strain dia2, stronger effect = lower value",1
same,normalized growth,"S. cerevisiae deletion strains, locus YOR083W, strain WHI5, stronger effect = lower value",0.788 (active)
same,normalized growth,"S. cerevisiae deletion strains, locus YOR106W, strain vam3, stronger effect = lower value",0.642 (active)
same,normalized growth,"S. cerevisiae deletion strains, locus YOR136W, strain idh2, stronger effect = lower value",0.919 (active)
same,normalized growth,"S. cerevisiae deletion strains, locus YOR144C, strain elg1, stronger effect = lower value",0.956
same,normalized growth,"S. cerevisiae deletion strains, locus YOR184W, strain ser1, stronger effect = lower value",0.738 (active)
same,normalized growth,"S. cerevisiae deletion strains, locus YOR231W, strain MKK1, stronger effect = lower value",1.03
same,normalized growth,"S. cerevisiae deletion strains, locus YOR265W, strain rbl2, stronger effect = lower value",0.945
same,normalized growth,"S. cerevisiae deletion strains, locus YOR270C, strain vph1, stronger effect = lower value",0.416 (active)
same,normalized growth,"S. cerevisiae deletion strains, locus YOR290C, strain snf2, stronger effect = lower value",0.851 (active)
same,normalized growth,"S. cerevisiae deletion strains, locus YOR316C, strain cot1, stronger effect = lower value",0.947
same,normalized growth,"S. cerevisiae deletion strains, locus YPL051W, strain arl3, stronger effect = lower value",0.657 (active)
same,normalized growth,"S. cerevisiae deletion strains, locus YPL055C, strain LGE1, stronger effect = lower value",0.869
same,normalized growth,"S. cerevisiae deletion strains, locus YPL078C, strain atp4, stronger effect = lower value",0.802 (active)
same,normalized growth,"S. cerevisiae deletion strains, locus YPL106C, strain sse1, stronger effect = lower value",1.03
same,normalized growth,"S. cerevisiae deletion strains, locus YPL240C, strain hsp82, stronger effect = lower value",0.851 (active)
same,normalized growth,"S. cerevisiae deletion strains, locus YPL241C, strain CIN2, stronger effect = lower value",0.982
same,normalized growth,"S. cerevisiae deletion strains, locus YPL256C, strain CLN2, stronger effect = lower value",1.08
same,normalized growth,"S. cerevisiae deletion strains, locus YPR119W, strain clb2, stronger effect = lower value",0.944
same,normalized growth,"S. cerevisiae deletion strains, locus YPR141C, strain kar3, stronger effect = lower value",0.963
same,normalized growth,"S. cerevisiae deletion strains, locus YPR163C, strain tif3, stronger effect = lower value",0.8 (active)
same,normalized growth,"S. cerevisiae deletion strains, locus YPR167C, strain met16, stronger effect = lower value",0.95
same,normalized growth,"S. cerevisiae deletion strains, strain wtn01, stronger effect = lower value",0.877 (active)
same,normalized growth,"S. cerevisiae strains, strain wild type, stronger effect = lower value",0.886 (active)
